Source: PubChem
A selection follows.
nsP2pro primary = blocks chikungunya virus nsP2 protease peptide cleavage. FRET peptide cleavage, nsP2pro, fluorescence 1 h. hit rate 1.1% among 31,000. Potency, µM (top dose mostly 24.9 µM), inactives show at the top dose activity change, negative = inhibition, usual class: inhibitors; also: nearly all actives have a fitted effect of over 60% in size
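Enzyme 150 nM, substrate 2.5 uM (both final); Tris-HCl 10 mM pH 8.0 + 0.01% Tween 20; cpd up to 25 uM, 7 pts; 15 min preinc., 1 h RT; fluorescence ex 525/em 598.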
CHIKV nsP2 cell = inhibits CHIKV nsP2 protease in cells. shares compounds with nsP2pro primary. Potency, µM (top dose mostly 51.1 µM), without a hit: at the top dose activity change, negative = inhibition, usual class: inhibitors. hit rate 10% among 450. cell-based CHIKV nsP2 protease reporter assay; also: nearly all actives have a fitted effect of over 70% in size
NSP2 full ctr = selectivity test for CHIKV nsP2 protease inhibitors: full-length NSP2; shares compounds with nsP2pro primary; Full-length CHIKV NSP2 protease enzymatic counterscreen; Potency, µM (top dose mostly 50.7 µM), for inactives: at the top dose activity change, negative = inhibition, most hits filed as inhibitors; hit rate 39% among 410; AID 1964101; also: nearly all actives have a fitted effect of over 65% in size
Furin counterscr = selectivity counter-screen for CHIKV nsP2 protease inhibitors: human furin; shares compounds with nsP2pro primary; Recombinant human furin enzymatic counterscreen, fluorogenic substrate; hit rate 6% among 410; Potency, µM (series often up to 50.6 µM), for the others: at the highest dose activity change, negative = inhibition, usual class: inhibitors
nsP2 NS23 pep = selectivity test for CHIKV nsP2 protease inhibitors: endogenous NS2/3 peptide | hit rate 34% among 410 | Potency, µM (highest dose often 51 µM), for the others: at the highest dose activity change, negative = inhibition, actives largely listed as inhibitors | shares compounds with nsP2pro primary | Purified CHIKV nsP2 protease, endogenous NS2/3 peptide cleavage; also: nearly all actives have a fitted effect of over 55% in size
Papain cs = inhibits papain in a CHIKV nsP2 protease selectivity counterscreen; shares compounds with nsP2pro primary; Potency, µM (top dose mostly 51 µM), without a hit: top-dose activity change, negative = inhibition, most hits filed as inhibitors; purified papain protease activity, enzymatic inhibition; hit rate 5% among 410
nsP2pro confirm = confirmation of CHIKV nsP2 protease inhibitors; shares compounds with nsP2pro primary; CHIKV nsP2 protease enzymatic activity, qHTS; Potency, µM (titrated, usually from 25.5 µM), inactives show at the top dose activity change, negative = inhibition, actives largely listed as inhibitors; hit rate 43% among 410; also: nearly all actives have a fitted effect of over 75% in size
HCV NS3 4A cs = selectivity counter-screen for CHIKV nsP2 protease inhibitors: HCV NS3/4A. AID 1964106. Potency, µM (top dose mostly 50.9 µM), usual class: inhibitors. hit rate 20% among 410. HCV NS3/4A protease biochemical counterscreen. shares compounds with nsP2pro primary; also: nearly all actives have a fitted effect of over 55% in size
* hit, by the source's call; i = inactive; ? = inconclusive; [ ] = dose if it differs, or a comment. Calls follow the shape of the full dose curve. % is scaled to controls: 0 for no effect and ±100 for the full control effect; potency is read from the fitted curve at half-maximal effect.

SMILES	nsP2pro primary	others
COc1ccccc1-c1ncc(C)c(NCc2ccc(-c3cccnc3)cc2)n1	i
Cc1cc2ncc(C(=O)NCc3ccccc3Cl)cn2n1	-1%[39.2 µM]
O=C(O)c1ccc(-c2noc(-c3ccc(C(F)(F)F)cc3)n2)cc1	3%
COc1ccc(CCC(=O)N2CCCCCC2CN2CCC(OC)CC2)cc1 (centres undefined)	i
Cc1cc2c(F)c(Oc3ncnn4cc(OC[C@@H](C)OC(=O)[C@H](C)N)c(C)c34)ccc2[nH]1	159%
C=C1C(=O)O[C@@H]2C[C@]3(C)[C@@H](CCC(C)=O)[C@@H]3C[C@H]12	17%
Cc1ncc(COP(=O)(O)O)c(C=O)c1O	?	CHIKV nsP2 cell=-11%;NSP2 full ctr=-11%;Furin counterscr=4%;nsP2 NS23 pep=3%;Papain cs=153%;nsP2pro confirm=-9%;HCV NS3 4A cs=i
Cc1ccc(NC(=O)N2C[C@@H]3C[C@H](C2)c2c(-c4cccs4)ccc(=O)n2C3)cc1	-2%[39.2 µM]
Cc1cccc(-n2cnc3cc(C(=O)NC4CCCCC4)ccc32)c1	-9%
Cc1ccc(C)c(N2CCN(C(=O)Cn3ncc4ccsc4c3=O)CC2)c1	-19%
N#Cc1cccc(-c2c[nH]c3ncnc(N4CCOCC4)c23)c1	8%
Cc1ccsc1C(=O)N1CCCC(CN2CCCC2)CC1 (centres undefined)	5%
CC(=O)OC1CC(O)C2(C)C(CC(OC(C)=O)C3(C)C2CCC2(C)C(c4ccoc4)C(=O)C4OC423)C1(C)C (centres undefined)	?	CHIKV nsP2 cell=12%[17.6 µM];NSP2 full ctr=-18%[17.3 µM];Furin counterscr=-9%[17.3 µM];nsP2 NS23 pep=-9%[17.2 µM];Papain cs=-13%[17.2 µM];nsP2pro confirm=-28%[8.62 µM];HCV NS3 4A cs=i
O=C1Cc2c(-c3ccccc3OCc3ccccc3)n[nH]c2CN1Cc1ccccn1	i
Cc1cc(C)n(CC(=O)N2CCC(c3nc(CCOCC4CCCC4)no3)C2)n1 (centres undefined)	i
Brc1ccc(CN2CCc3nc(N4CCN(c5ncccn5)CC4)ncc3C2)cc1	33%
CS(=O)(=O)c1ccc(CC(=O)N[C@H](c2ccccn2)C2CC(O)C2)cc1 (some centres undefined)	i
COc1cc(Cl)ccc1C(=O)N1CC[C@@](C)(O)[C@@H](O)C1	-1%
